Measured values taken from PubChem BioAssay (NCI).
About 83,000 compounds went through this panel and 20% of them were active in at least one assay; those are over-represented in the sample as a whole.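 A percent growth of 40 corresponds to 60% growth inhibition; 0 means no net growth; -100 means all cells died. Active threshold: below 10.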 Values without a mark were called inactive. The source made the active and inactive calls.

Key:
Experiment in all cases: NCI-60 one-dose screen, 48 h (100 = growth as untreated, 0 = no growth, -100 = all killed)
Conditions in all cases: 10 µM unless noted
[1] = system: T-47D breast
[2] = system: BT-549 breast
[3] = system: MDA-MB-435 melanoma
[4] = system: SW-620 colon
[5] = system: MCF7 breast
[6] = system: HCT-116 colon
[7] = system: HCC-2998 colon
[8] = system: KM12 colon

Row | Compound | growth [1] | growth [2] | growth [3] | growth [4] | growth [5] | growth [6] | growth [7] | growth [8]
1 | O=C(O)CC1CCN(c2ccc3nnc(Cl)n3n2)CC1 | 96.8% | 101% | 105% | 102% | 91.2% | 103% | 107% | 98.1%
2 | CN1CCN(CCNc2nc(-c3cccc(NS(=O)(=O)c4cccc5c(N(C)C)cccc45)c3)cs2)CC1 | 39.6% | 58.6% | 66% | 70.5% | 11.1% | 32.2% | 49.5% | 77.3%
3 | CCOC(=O)c1cccc(NC2=C(Cl)C(=O)c3nc(C)ccc3C2=O)c1 | 56.4% | 121% | 108% | 84.3% | 76% | 76.7% | 122% | 105%
4 | Cc1csc(/N=C(N)/N=C(\N)c2cccc(C#N)c2)n1 | 79.7% | 73.1% | -6.51% (active) | 44.4% | 77.7% | 49.7% | 87.7% | 46.4%
5 | CC(C)(C)Nc1nc2c(OCCc3ccccc3)cccn2c1-c1cccc(Oc2ccccc2)c1 | 8.72% (active) | -11% (active) | 19.9% | 23.5% | 4.96% (active) | 4.13% (active) | 21.3% | 14%
6 | C/C(=C(\c1ccc(O)cc1)c1ccc(OCCN2CCCCCC2)cc1)c1ccc(Cl)cc1 | -71.9% (active) | -71.8% (active) | -73.9% (active) | -2.89% (active) | -81.1% (active) | -31.7% (active) | -88.2% (active) | -96.1% (active)
7 | COc1ccc(/C(=N\N=C(N)N)c2ccc(Cl)cc2)cc1OC | 68% | 81.2% | 58% | 73.6% | 54.5% | 34.8% | 69.8% | 61.5%
8 | O=C(Nc1ccccc1)Nc1nc2ccc([N+](=O)[O-])cc2[nH]1 | 14.7% | 77.8% | 55.3% | 56% | 53.7% | 39.4% | 60.4% | 45.2%
9 | O=C1[C@@H]2Cc3c([nH]c4ccccc34)[C@@H](c3ccc(Cl)cc3)N2C(=O)CN1C1CCN(Cc2c(F)cccc2F)CC1 | 56.8% | 46.3% | 46.9% | 48.6% | 15.3% | 17.8% | 6.16% (active) | 35.1%
10 | NS(=O)(=O)c1ccc(Nc2nc(N/N=C/c3ccc4c(c3)OCO4)nc(Nc3ccccc3)n2)cc1 | 54.7% | 76.7% | 59.2% | 49.8% | 18.7% | 36.7% | 23.2% | 70.4%
11 | CN1CCN(Cc2ccc(NC(=O)c3cncc(C#Cc4cnc(N)nc4)c3)cc2C(F)(F)F)CC1 | 19% | 38.5% | 12.9% | 10.4% | 27.6% | 3.4% (active) | 42.5% | 9.4% (active)
12 | O=[N+]([O-])c1ccc(NC(=S)NNC(=S)Nc2ccc(Br)cc2)cc1 | 73.3% | 103% | 99% | 91.1% | 70.1% | 90.6% | 53.7% | 55.4%
13 | CC[C@H](CC[C@@H](C)[C@H]1CC[C@H]2[C@@H]3CC(=O)C4=CC(=O)/C(=C/c5ccc([N+](=O)[O-])cc5)C[C@]4(C)[C@H]3CC[C@]12C)C(C)C | 89.1% | 109% | 94.4% | 110% | 84.8% | 86.5% | 105% | 100%
14 | OCC(Nc1ncnc2ccc(-c3cnc4cnccn34)cc12)c1ccccc1 (stereo not drawn) | 28.4% | 76.2% | 90% | 105% | 60.9% | 79.3% | 82.9% | 80.9%
15 | Nc1ccc(Nc2ncnc3sc4c(c23)CCN(Cc2ccccc2)C4)cc1 | 102% | 101% | 102% | 99.7% | 84.5% | 96.9% | 105% | 104%
16 | Cn1ncc2c(C(=O)c3ccc(F)cc3)nc(C(C)(C)C)nc21 | 102% | 98.4% | 97.9% | 95.9% | 93.6% | 95.3% | 103% | 100%
17 | O=C(CCCCCCNC(=O)C(O)(O)C(F)(F)F)Nc1ncc(-c2ccccc2)s1 | 8.47% (active) | -9.98% (active) | 0.873% (active) | 0.575% (active) | 11.7% | 2.27% (active) | -46.1% (active) | -28.7% (active)
18 | CN1CCN(Cc2ccc(NC(=O)c3cncc(C#Cc4cnc5ccc(O[C@@H]6CCOC6)nn45)c3)cc2C(F)(F)F)CC1 | -29.2% (active) | -81.9% (active) | -97.6% (active) | -28% (active) | -68.1% (active) | -73.1% (active) | -85% (active) | -82.4% (active)
19 | C/C(=C(/C)C1CC1CCNC1CCC(NC(=O)OC(C)(C)C)CC1)c1ccccc1 (stereo not drawn) | 45.5% | 85.5% | 52.8% | 60.7% | 15.5% | 33.6% | -55.6% (active) | 73.7%
20 | O=c1oc2ccc(-c3ccc(F)cc3F)cc2c(=O)n1-c1ccc(Br)cc1F | 5.88% (active) | 30.9% | 66.9% | 79.3% | 58.5% | 57.3% | 81.5% | 61.4%
21 | CC1=C(C)C(=O)C(Nc2ccc3c(c2)OCCO3)=C(Br)C1=O | 80.5% | 101% | 102% | 107% | 78.2% | 90.6% | 102% | 93.7%
22 | CC(=O)Nc1nc(C)c(-c2csc(Nc3ccccc3)n2)s1 | 7.07% (active) | 18.1% | 43.3% | 57.8% | 12.3% | 19.7% | 52.3% | 41.1%
23 | O=C(/C=C/C=C/c1csc(Br)n1)NO | 103% | 98.4% | 92.6% | 103% | 84.2% | 95.8% | 107% | 93.4%
24 | O=C(COc1ccc(/C=C2\C(=O)Nc3ccc(F)cc32)cc1)Nc1ccccc1 | 97.7% | 116% | 98.6% | 103% | 89.8% | 69% | 101% | 97.8%
25 | Cc1nc(N)sc1-c1csc(Nc2ccc(C(F)(F)F)cc2)n1 | -0.894% (active) | -12% (active) | 37.8% | 20.6% | 17.3% | 20.6% | – | 10.4%
26 | Oc1[nH]c2ccc(Cl)cc2c1N=Nc1nc(N=Nc2c(O)[nH]c3ccc(Cl)cc23)nc(N2CCOCC2)n1 | 29.3% | -6.36% (active) | 63.5% | 74.3% | 43.1% | 45.4% | – | 81.2%
27 | CCOC(=O)c1cccc(NC2=C(Cl)C(=O)C(C)=C(C)C2=O)c1 | -37.5% (active) | 131% | 104% | 100% | 84.7% | 84.9% | 111% | 89.6%
28 | CC[C@]12C=CCN3CC[C@@]4(c5ccc(OC)cc5N(C)[C@H]4[C@@](O)(C(=O)OC)[C@@H]1OC(=O)CCN1CCc4ccccc4C1)[C@@H]32 | 84% | 93.2% | 95.6% | 95.6% | 82.5% | 90.9% | – | 103%
29 | CC1CCN(CC(=O)Nn2c(COc3ccccc3)nc3ccccc3c2=O)CC1 | 67.8% | 97.9% | 5.85% (active) | 57.2% | 42.4% | 81.9% | – | 45%
